# High-throughput results deposited in PubChem by several laboratories.
# Shown are actives, neighbours in structure and some others; about 0.79% of the full set was active somewhere.
# HDAC3 inhib: blocks human histone deacetylase 3 | O15379 | recombinant HDAC3, fluorogenic peptide/trypsin coupled, fluorescence | inhibition, % at 8.3 µM | 320,000 compounds, 0.15% hits | AID 2718; in the data active = inhibition above about 26%, passing the limit was not always enough; inconclusive = no clear call, values can overlap the other calls
# DAGLB inhibitor: diacylglycerol lipase beta (human) inhibition; Q8NCG7; 340,000 compounds, 0.059% hits; inhibition, % at 5.17 µM; HEK293T DAGLB membrane lysate, EnzChek fluorogenic substrate; in the data active = inhibition above about 34%
# LANA-H2B inh: blocks KSHV LANA binding to histone H2A/H2B | 320,000 compounds, 0.6% hits | inhibition, % (test concentration not listed) | cell-free LANA-H2A/H2B peptide, fluorescence polarization; in the data active = inhibition mostly above about 10%, no sharp cut-off; inactive = mostly below about 6.7%
# Target sequence (Q9QR71 whole entry, looked up): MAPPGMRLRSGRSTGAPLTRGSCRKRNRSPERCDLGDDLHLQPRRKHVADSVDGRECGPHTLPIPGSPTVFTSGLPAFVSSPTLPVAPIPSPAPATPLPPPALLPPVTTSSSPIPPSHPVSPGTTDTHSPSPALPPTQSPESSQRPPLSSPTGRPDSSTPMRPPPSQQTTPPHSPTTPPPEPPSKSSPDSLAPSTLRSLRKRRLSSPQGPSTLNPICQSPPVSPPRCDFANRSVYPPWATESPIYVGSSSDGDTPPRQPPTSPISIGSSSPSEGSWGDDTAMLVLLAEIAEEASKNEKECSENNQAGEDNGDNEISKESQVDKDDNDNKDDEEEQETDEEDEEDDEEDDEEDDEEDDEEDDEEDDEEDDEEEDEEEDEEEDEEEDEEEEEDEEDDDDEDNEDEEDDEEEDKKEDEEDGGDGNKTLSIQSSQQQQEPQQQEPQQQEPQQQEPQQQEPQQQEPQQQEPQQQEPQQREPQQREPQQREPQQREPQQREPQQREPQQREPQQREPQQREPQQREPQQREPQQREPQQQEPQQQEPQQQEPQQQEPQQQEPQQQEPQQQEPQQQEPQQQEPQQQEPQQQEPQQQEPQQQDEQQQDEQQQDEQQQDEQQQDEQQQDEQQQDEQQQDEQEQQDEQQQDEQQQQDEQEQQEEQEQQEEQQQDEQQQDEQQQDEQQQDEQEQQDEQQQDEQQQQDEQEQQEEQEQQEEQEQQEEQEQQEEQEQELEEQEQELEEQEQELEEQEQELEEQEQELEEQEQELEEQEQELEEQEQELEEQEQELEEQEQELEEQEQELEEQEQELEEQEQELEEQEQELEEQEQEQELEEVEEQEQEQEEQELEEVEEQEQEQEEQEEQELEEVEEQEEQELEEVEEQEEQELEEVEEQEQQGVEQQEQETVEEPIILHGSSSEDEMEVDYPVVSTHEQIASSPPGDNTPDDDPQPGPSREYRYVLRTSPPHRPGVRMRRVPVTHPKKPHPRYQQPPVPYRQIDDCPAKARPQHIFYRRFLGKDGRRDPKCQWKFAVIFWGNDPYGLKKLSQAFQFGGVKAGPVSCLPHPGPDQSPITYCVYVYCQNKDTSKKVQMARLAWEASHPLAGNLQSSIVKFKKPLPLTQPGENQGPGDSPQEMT
# iPSC survival up: increases survival of single human iPS cells; hiPSC single-cell survival, ATPlite luminescence; 100% = ROCK inhibitor wells, 0% = DMSO; survival enhancement, % at 20 µM; 360,000 compounds, 0.044% hits; AID 602274; in the data active = survival enhancement above about 18%;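 also: cells exposed to compounds for 16 hours before the ATP read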
# Hits are given with their value; - = inactive; ? = inconclusive; . = no result shown; + = active, no number; ! = not active in a repeat.
SMILES,HDAC3 inhib,DAGLB inhibitor,LANA-H2B inh,iPSC survival up
COCCNc1nc(Oc2cccc3ccccc23)c2sccc2n1,.,.,.,-
CC1(C)Cc2ccccc2C(C(=O)c2ccccc2)=N1,-,-,-,-
C[C@@H]1C[C@H]2[C@@H]3CCC4=CC(=O)C=C[C@]4(C)[C@@]3(F)[C@@H](O)C[C@]2(C)[C@@]1(O)C(=O)COP(=O)(O)O,-,-,47!,-
CCOC(=O)CC(=O)CSc1nc2sc(C)cc2c(=O)n1Cc1ccco1,-,-,-,-
Cc1cc(C)cc(CN2CCC(Oc3ccc(C(=O)N4CCCC4)cc3)CC2)c1,.,-,.,-
CCOC(=O)COc1ccc(Br)cc1C1NC(=O)NC(C)=C1C(=O)NCc1ccccc1 (stereo unspecified),-,-,67,-
Cc1ccc(CC(=O)Nc2nc3ccccc3s2)cc1,-,-,24,-
CCc1cccc(NC(=O)CSC2=NS(=O)(=O)c3ccccc32)c1,36.3,-,-,-
O=c1[nH]ccc2c([N+](=O)[O-])cccc12,-,-,-,-
O=S(=O)(/N=S1\CC=CCN1S(=O)(=O)c1ccccc1)c1ccccc1 (stereo unspecified),.,-,.,-
Cc1c(C)c2ccc(OCC(=O)N(C)C)c(C)c2oc1=O,-,-,-,-
COC(=O)[C@]12CCCCC=C1N(Cc1cccc3ccccc13)C(=O)[C@H](CC(=O)NCc1cccs1)C2,.,.,.,-
CCS(=O)(=O)N1Cc2ccccc2CC1C(=O)N(C)CC(=O)Nc1ccc(F)c(F)c1F (stereo unspecified),-,-,32,-
Cc1cnc(C(=O)OCc2csc(CC(=O)Nc3ccccc3C)n2)cn1,-,-,-,-
COc1ccc(S(=O)(=O)Nc2cc3c4c(c2)CCN4C(=O)CC3)cc1OC,-,-,-,-
CS(=O)(=O)N(CC(=O)NCCSc1ccccc1)c1ccc2c(c1)OCO2,-,-,-,-
COc1cc(CNCCc2ccccc2)ccc1OCC(=O)NC(C)(C)C,-,-,-,-
COc1cc(OC)cc(C(C)=O)c1,-,-,20,-
CC1(NC(=O)N2CCCCC2)CCS(=O)(=O)C1 (stereo unspecified),-,-,19,-
O=[N+]([O-])c1ccc(N/N=C/c2ccc[nH]2)cc1,-,-,+,-
O=C(CCN1C(=O)CSc2ccccc21)Nc1ccc(OC(F)(F)F)cc1,-,-,+,-
CCCC1NC(=O)c2cccnc2-n2c1nc1ccc(OC)cc1c2=O (stereo unspecified),.,-,.,-
COc1cc(OC)cc(C(=O)NCC(=O)OCC(=O)NCc2ccco2)c1,33,-,-,-
Cc1ccc(S(=O)(=O)CC(=O)Nc2nc3ccccc3s2)cc1,-,-,-,-
Cc1ccc(S(=O)(=O)Nc2cccc(C(=O)NCC3CCCO3)c2)cc1F (stereo unspecified),-,-,-,-
SMILES,HDAC3 inhib,DAGLB inhibitor,LANA-H2B inh,iPSC survival up
CCN(CC)C(=O)c1cccc(NC(=O)C2=COCCO2)c1,-,-,18,-
O=c1oc(-c2ccco2)nc2c1cnn2-c1ccccc1,62,-,-,-
CCOc1ccc(C(=O)CCN2CCCCC2)cc1,-,-,-,-
Cc1cc(SCC(=O)N2CCN(C(=O)c3ccco3)CC2)c(C)cc1Br,-,-,45.1,-
Cc1ccsc1C(=O)N1CCCC1(C)C(=O)NCC(C)C (stereo unspecified),.,.,.,-
CCOC(=O)c1cnc2ccccc2c1Nc1ccc2c(c1)OCCO2,-,-,16,-
COc1ccc(C2c3c(n[nH]c3C)CC(C)(O)C2C(C)=O)cc1OC (stereo unspecified),-,-,10.1,-
COc1ccc(/C=C/C(=O)NC(=S)Nc2ccccn2)cc1,-,-,-,-
C=C(c1ccccc1)c1ccccc1N,-,-,-,-
COc1cc(NC(=O)C2CCN(S(=O)(=O)c3cccs3)CC2)cc(OC)c1,-,-,-,-
CC(=O)Nc1ccc(NC(=O)COc2cccc3c2OC(C)(C)C3)cc1,-,-,-,-
CC(=O)NC(Cc1ccc(F)cc1)C(=O)NC1CCN(S(=O)(=O)c2ccccc2)CC1 (stereo unspecified),-,-,-,-
COC(=O)CCCn1cc(CN2CC(N3CCN(C4CCN(C)CC4)CC3)CS2(=O)=O)nn1 (stereo unspecified),.,.,.,-
Cc1cccc(N2CCN(C(=O)c3ccc4c(c3)CCN4S(C)(=O)=O)CC2)c1C,.,-,.,-
CCC(CC)C1=NN2C(=N)/C(=C/c3ccc(OC(=O)c4ccco4)cc3)C(=O)N=C2S1,32,-,-,-
C/C=C1\NC(=O)[C@H](CC(N)=O)N(C)C(=O)C([C@@H](C)O)NC(=O)C(CCCc2ccc(OC)cc2)NC(=O)[C@H](C(C)C)NC(=O)/C(=C\C)NC(=O)[C@H](O)[C@@H](C[C@@H](O)CCCCCCC)NC(=O)[C@H](C)NC(=O)CN(C)C(=O)[C@H](CCC(N)=O)NC1=O (stereo partly specified),.,-,.,-
NNc1ccc(Cl)c(C(=O)O)c1,-,-,63.1,-
Cc1ccc2c(c1)CO[C@@]21O[C@H](CCO)C[C@H](O)[C@H]1O,.,-,.,-
Cc1ccccc1C(=O)NNc1ncnc2c1cnn2C,-,-,26,-
O=C(NCC(c1ccco1)N1CCCC1)c1cccc(S(=O)(=O)N2CCc3ccccc32)c1 (stereo unspecified),.,-,.,-
CCOC(=O)c1c(S(=O)(=O)NC2CCN(C(=O)OCC)CC2)c(C)n(C)c1C,-,-,-,-
CC(=O)N1CCCC1C(=O)O (stereo unspecified),.,-,.,-
COc1ccc(OC(=O)c2cccnc2)cc1,-,-,-,-
Cc1cccc(NC(=O)CN2C(=O)N/C(=C\c3ccc(-c4cccc(C(=O)O)c4)o3)C2=O)c1,-,-,112.6,-
CC(C)CNC(=O)C(=O)NNC(=O)c1ccco1,-,.,-,-
SMILES,HDAC3 inhib,DAGLB inhibitor,LANA-H2B inh,iPSC survival up
COc1ccc(N2CSC3=C(C#N)C(c4ccc(OC)c(OC)c4)CC(=O)N3C2)c(OC)c1 (stereo unspecified),40.0,-,-,-
CC(C)NC(=S)NC1(C)CCS(=O)(=O)C1 (stereo unspecified),-,-,-,-
Nc1nc(SCC(=O)Nc2cccc(S(=O)(=O)N3CCCCCC3)c2)n[nH]1,-,-,171,-
S=C1NC2=C(CCCC2=C2SCCCS2)C(c2ccccc2)N1 (stereo unspecified),43,-,-,-
CC1(C)CNC(=O)c2sc(NC(=O)c3ccccc3)nc2C1,-,-,18,-
CCN(CC(=O)Nc1ccc(OC)cc1)C(=O)Cc1coc2cc(C)c(C)cc12,-,-,55.6,-
CC(C)Nc1ncnc2c1cnn2-c1ccccc1,-,-,-,-
CCn1c2ccccc2c2cc(NC(=O)c3cccc([N+](=O)[O-])c3)ccc21,-,-,79,-
COC(=O)c1ccc(OC(=O)c2ccco2)cc1,55.6,-,-,-
CC(C)(Cc1ccccc1)NC(=O)C(=O)c1cn(CC(=O)N2CCOCC2)c2ccccc12,-,-,39,-
CC[C@@]1(C(=O)OC)N[C@H](CN(C)S(=O)(=O)c2ccc(C(C)(C)C)cc2)[C@@H]2C(=O)N(Cc3ccccc3)C(=O)[C@@H]21,-,-,69,-
N#CCCN(CCC#N)C(=O)C1c2ccccc2Oc2ccccc21,-,-,114,-
COc1ccc(N2CCN(C(=O)c3ccc4ccccc4n3)CC2)cc1,-,-,16,-
CC1(C(=O)NS(=O)(=O)c2cccs2)CCN1C(=O)C1CCCCC1 (stereo unspecified),.,.,.,-
CCn1cc(C(=O)O)c(=O)c2cnc(N3CCN(C(=S)NC(=O)c4ccccc4)CC3)nc21,-,-,14,-
C/C(=N\N=C(N)N)c1ccc(C)c(C)c1,-,-,14.6,-
